Reference: the supplement of paper PMC6555819

Legend:
Test in all cases: PBM binding z-score (relative to random genomic background probes); higher = stronger binding; sequences stand for … in GC…GCGATTGACAGCGTAGAATGAAGG
[1] = tested on: RARg:RXRa (NR concentration 270 nM, RXRa partner concentration 90 nM)
Method in brief: (§1)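 Probes were double-stranded and carried 34-nt variable regions with direct-repeat seeds, single-nucleotide variants, half-site ablations and random human genomic background sequences, printed on custom Agilent 4×180K protein-binding microarrays. Arrays were incubated 1 h with ligand-free nuclear receptor dimers in PBS pH 7.4, 2% milk, 0.02% Triton X-100, 1 mM DTT, 0.2 mg/mL BSA and 0.4 mg/ml salmon testes DNA. Antibodies against each partner (one per run) detected binding, and scanned fluorescence was regression-normalized. Binding z-scores use the random background probes as reference.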

[2] = tested on: RARg homodimer (NR concentration 270 nM)
Method in brief: as §1

[3] = tested on: RXRa DBDmut IVT, anti-RXR (DBD mutation: RXRa K156A/R161A, NR concentration 90 nM)
Method in brief: as §1

[4] = tested on: THRa:RXRa (NR concentration 90 nM, RXRa partner concentration 90 nM)
Method in brief: as §1

[5] = tested on: THRa homodimer (NR concentration 90 nM)
Method in brief: as §1

[6] = tested on: VDR homodimer (NR concentration 270 nM)
Method in brief: as §1

[7] = tested on: RXRa homodimer (NR concentration 180 nM)
Method in brief: as §1

Sequence | PBM binding z-score [1] | PBM binding z-score [2] | PBM binding z-score [3] | PBM binding z-score [4] | PBM binding z-score [5] | PBM binding z-score [6] | PBM binding z-score [7]
AATACGGGGTCACTAGGCCAGAGTAGGTACGAAT | 7.06 | 6.82 | 4.12 | 4.25 | 2.25 | 4.82 | –
CCTCGGAGGTCAACAGGAGGTCAGAGCTGCCAGA | – | 7.73 | 3.36 | 4.73 | 1.81 | 3.37 | 7.54
GGAACGAGGTCAAAGTTGATAGCATCTGTCGACG | 6.64 | 6.56 | 4.67 | 4.12 | 2.61 | 4.79 | –
CAAACCAGGTCAAAGGTCAAAGTCGAGCCAACCA | 8.97 | 7.49 | 3.71 | 5.07 | 2.57 | 3.91 | –
CCAACTAGGTCAAAGGACAGTGAAAGGCGACGTA | – | 4.53 | 1.91 | 2.4 | 0.765 | 0.866 | 3.05
CGTCAAAGGTCAATGCTAGGTCAGTGAAAGCATT | – | 8.73 | 3.76 | 4.77 | 1.42 | 2.5 | –
CGTCCAAGGTCACAGAGGTCAGTGAATGCCGAGT | – | 8.03 | 3.92 | – | 3.95 | 6.67 | 7.67
CCGACGGGGGCAAAGGTTACCATACTCAGTACGA | 6.4 | 4.09 | 3.13 | 3.88 | 1.02 | 2.92 | –
CGTCAAAGGTCAGCAGGTCAGTGAAAGCGACGTG | – | 8.73 | 2.54 | 3.92 | 0.878 | 1.62 | –
CAAACGAGGTCACGAAAGGTCAAAGTCGAATGAC | – | 9.89 | 4.62 | 5.28 | 4.41 | 6.31 | –
CGTCAAAGGTCAAGGTCAGTGAAAGAGACTCGAA | – | 9.35 | 3.45 | 4.33 | 2.28 | 3.23 | –
CCGAGAAGGTTACGAGGGGGCATTCAGTGCGAAT | – | 3.13 | 1.65 | 4.4 | 0.555 | 3.67 | 3.45
CAAAATAGGTCACAGAGGTCAAAGTCCGTGCGTA | – | 8.18 | 3.08 | 4.74 | 2.2 | 6.13 | 8.46
TAGCCTAGTTCATGCGGGCCAGTATAGTGTCGGC | – | 0.586 | 1.71 | – | -0.684 | 1.56 | 0.0808
CGTCAAAGTTCAACTAAGGTCACGTAAAGCACGC | – | 8.89 | 4.75 | – | 5.58 | 6.52 | 7.65
CCTTAGGGGTCACGAGGTTATAGCACGACGAGCG | – | 8.18 | 4.14 | 4.53 | 1.8 | 4.55 | –
CGTCCAAGGTCATAGGGGGTCAGTGAAGACAGAT | – | 7.83 | 4.45 | 5.24 | 4.24 | 4.75 | 7.31
ACTTACGGGTCAACGAGGTCATAGCACGCGTATA | 7.14 | 6.95 | 3.65 | – | 3.64 | 7.5 | –

Sequence | PBM binding z-score [1] | PBM binding z-score [2] | PBM binding z-score [3] | PBM binding z-score [4] | PBM binding z-score [5] | PBM binding z-score [6] | PBM binding z-score [7]
ATATGTAGGTCAAGGGTCATTCAGGTTGGTTCGC | 7.22 | 6.02 | 2.84 | 4.58 | 2.22 | 4.28 | –
TAGCCTAGGTCATTCAGGGGCAAGTATAGAAAGC | – | 4.44 | 2.38 | – | 0.948 | 2.65 | 3.47
AGAACGAGGTCACGCTGAGTTGATAGCAGAGTAG | – | 7.61 | 4.36 | 4.37 | 3.59 | 5.15 | –
ATCGAAAGGTCAACGAGGTGAGTATACACCGTTT | – | 8.92 | 3.23 | 4.42 | 1.96 | 3.29 | –
CGAACGAGGTCACCAGGACAGTGAAGAGGTTGGA | 7.15 | 7.24 | 4.32 | 4.66 | 3.86 | 3.87 | –
TCTAGTAGGTCAAAGGTCACACACTCGAAATGCG | – | 7.76 | 2.77 | 4.73 | 2.3 | 3.32 | –
TCTAGTGGGTCAAAGGTCACACACTCGAAATGCG | – | 7.49 | 2.07 | 4.61 | 1.7 | 2.84 | –
TCTAGTTGGTCAAAGGTCACGCACTCGAAATGCG | – | 7.23 | 1.92 | 4.31 | 2.52 | 3.12 | 8.9
ATATGTAGGTTAAAGGTCATTCAGGTTGGTTCGC | 6.81 | 5.37 | 2.47 | 4.31 | 1.97 | 5.11 | –
GCTGCGAGGTCAACTGATGGTCAGCTAAAGCTCG | – | 7.44 | 4.3 | 4.33 | 2.9 | 3.42 | 7.17
CCTTAGGGGTCAAGGTTATAGCACGGGTGGTACG | – | 7.42 | 3.5 | 4.36 | 1.39 | 4.22 | –
CGTCAAAGGTCAACTAAGGTAACGTAAAGCACGC | – | 9.23 | 3.52 | 5.48 | 2.46 | 2.23 | –
TATACAGGGTCAAAGGCCAAAGTACGAATGTCGA | 6.22 | 5.3 | 3 | 3.76 | 0.785 | 3.3 | –
GCTGCTAGTTCAACTGATGGTCAGCTAAAGCTCG | 1.93 | 1.07 | 1.97 | 0.297 | -0.498 | 0.327 | –
TAGCCGAGGTCATTCAGGGGCCAGTATAGAAAGC | – | 6 | 4.38 | 4.56 | 2.38 | 5.34 | 6.55
TCTAGTCGGTCAAAGGTCACACACTCGAAATGCG | – | 7.3 | 1.78 | 4.13 | 2.24 | 2.75 | –
CAAAATAGGTCACGAAAGGTCAAAGTCGAATGAC | – | 8.76 | 2.5 | 5.07 | 1.51 | 3.8 | 8.89
CTATGTAGGTTAAGGGAGTCATTCAGTTTGAAAG | – | 0.44 | 0.0971 | 0.572 | -0.282 | 0.283 | 0.802
